# The supplement of paper PMC12669032
# Values without a mark were called inactive.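 How the source made its calls: active = AUC reduced over 20% with Padj below 0.05 in at least 2 of 3 replicates; inactive = otherwise.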
# Experiments:
# Assay in all cases: growth AUC relative to DMSO control (median of replicates) (fraction); higher = more growth (less inhibition), active = hit call of the paper
# Conditions in all cases: 20 µM; 24 h
# [1] = tested on: Coprococcus comes
# Method in brief: (§1)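 Gut bacterial monocultures were grown anaerobically at 37 °C in mGAM from a starting OD600 of 0.05 with 20 µM compound (1% DMSO), in round-bottom 96-well plates under pierced gas-permeable seals, and OD600 was read hourly for 24 h. With the minimum OD set to 0, area under the growth curve was normalised to the plate median of solvent-only wells, or to row and column medians on the industrial chemical plate. Each value is the median of three biological replicates grown on separate days.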
# [2] = tested on: Escherichia coli ED1a
# Method in brief: as §1
# [3] = tested on: Escherichia coli IAI1
# Method in brief: as §1
# [4] = tested on: Eubacterium rectale
# Method in brief: as §1
# [5] = tested on: Fusobacterium nucleatum subsp. animalis
# Method in brief: as §1
# [6] = tested on: Lactobacillus gasseri
# Method in brief: as §1
# [7] = tested on: Lactobacillus paracasei
# Method in brief: as §1
# [8] = tested on: Odoribacter splanchnicus
# Method in brief: as §1
# [9] = tested on: Parabacteroides distasonis
# Method in brief: as §1
# [10] = tested on: Parabacteroides merdae
# Method in brief: as §1
# [11] = tested on: Roseburia intestinalis
# Method in brief: as §1
# [12] = tested on: Streptococcus salivarius
# Method in brief: as §1
Compound,growth AUC [1],growth AUC [2],growth AUC [3],growth AUC [4],growth AUC [5],growth AUC [6],growth AUC [7],growth AUC [8],growth AUC [9],growth AUC [10],growth AUC [11],growth AUC [12]
CCCSP(=S)(OCC)Oc1ccc(SC)cc1 (centres undefined),1.04,1.01,0.959,0.985,1.07,0.946,1.02,1.07,0.98,0.996,1.06,0.93
Oc1ccc(Cc2ccc(O)cc2)cc1,0.968,1.03,0.979,1.09,0.987,1.04,0.962,0.942,0.89,0.994,0.999,0.966
CCCSP(=O)(OCC)Oc1ccc(Br)cc1Cl (centres undefined),1.01,1.01,1.04,0.993,1.11,0.976,1.1,1.04,0.871,0.994,1.01,1.01
Clc1ccc(C(c2ccc(Cl)cc2)C(Cl)(Cl)Cl)cc1,0.964,0.963,0.979,0.878,0.916,0.487,0.908,0.709,0.258 (active),0.69 (active),0.941,0.897
CON(C)C(=O)Nc1ccc(Br)cc1,1.05,1.02,1,1.02,1.07,1.15,1.02,1.01,0.983,1.01,1.06,0.999
CCCCCCCCCCCCC1=C(OC(C)=O)C(=O)c2ccccc2C1=O,0.863,1,0.975,0.889,1.02,0.504 (active),0.894,0.959,0.933,0.878,0.772,0.957
CC1(C)[C@H](C(=O)O[C@H](C#N)c2cccc(Oc3ccccc3)c2)[C@@H]1C=C(Br)Br,0.985,0.991,0.979,1.11,0.922,0.926,0.986,1.03,0.972,0.921,0.933,0.914
Oc1ccc(Cl)cc1Cc1cc(Cl)ccc1O,0.965,0.793 (active),0.684 (active),0.497 (active),0.845,0.115 (active),0.47 (active),0.0459 (active),0.0176 (active),0.0937 (active),0.64 (active),0.445 (active)
O=c1oc2ccccc2c(O)c1C1CC(c2ccc(OCc3ccc(C(F)(F)F)cc3)cc2)Cc2ccccc21 (mixture of isomers),0.858,1.03,1.04,0.431 (active),1.02,0.484 (active),0.631 (active),0.989,0.031 (active),0.251 (active),0.411 (active),0.212 (active)
CC1(C)C(/C=C(\Cl)C(F)(F)F)C1C(=O)OC(C#N)c1cccc(Oc2ccccc2)c1 (centres undefined),1.01,1.05,1.02,1.03,1.12,0.895,1.08,0.878,1.03,1.03,0.952,0.981
COS(=O)(=O)[O-].Cn1c(-c2ccccc2)cc(-c2ccccc2)[n+]1C,1,0.98,0.974,1,0.985,0.964,0.981,1.01,0.985,0.974,0.948,0.97
CC1(C)C(C(=O)OC(C#N)c2cccc(Oc3ccccc3)c2)C1(C)C (centres undefined),1.03,1.01,0.988,1,0.928,0.909,1.04,0.959,1.15,0.965,0.929,0.957
O=C(Nc1ccccc1-c1ccc(Cl)cc1)c1cccnc1Cl,1,0.981,1.01,0.968,0.956,1.08,0.972,0.86,0.839,0.998,1.01,1.01
COP1(=S)OCc2ccccc2O1 (centres undefined),1,0.991,1,1.08,1.12,0.945,0.997,1.04,1.05,0.999,0.943,1.01
COc1ccc(/C(=C/C(=O)N2CCOCC2)c2ccc(Cl)cc2)cc1OC,0.985,1.01,1.02,1.12,1.06,0.961,1.06,0.823,0.993,0.993,1.06,0.987
O=C1C(Cl)=C(Cl)C(=O)C(Cl)=C1Cl,1.02,1.03,1.02,0.844,1.01,0.973,1.01,0.912,1.04,0.927,0.995,1.01
CN(C)c1nc(=O)n(C2CCCCC2)c(=O)n1C,1.03,0.994,0.984,0.978,1.11,1.01,0.943,1.02,1.03,1.01,1.02,1.01
COC(=O)c1sccc1S(=O)(=O)NC(=O)Nc1nc(C)nc(OC)n1,0.962,0.97,0.967,1.14,0.975,0.859,1.03,1.01,0.969,0.973,0.947,0.859
COc1cccc(C(=O)NN(C(=O)c2cc(C)cc(C)c2)C(C)(C)C)c1C,1.01,0.974,0.97,1.07,0.884,0.818,0.947,0.966,0.86,0.908,0.985,0.966
CCN(CC)C(=O)C(C)Oc1cccc2ccccc12 (centres undefined),1.01,0.979,1.01,0.983,1.02,1.03,0.977,0.96,0.997,1.02,1.08,0.959
Cc1ccccc1[N+](=O)[O-],1,0.997,0.992,1,1.03,1.02,0.999,0.994,1.06,0.995,0.969,1.01
Cc1cc(Cl)ccc1N=CN(C)C.Cl,1.09,1,0.98,1.01,1.01,1.01,1.03,1,1.02,1.01,0.994,0.99
